Screening results deposited in PubChem by National Center for Advancing Translational Sciences (NCATS).
DT40 TDP1 no CPT – qHTS for Inhibitors of human tyrosyl-DNA phosphodiesterase 1 (TDP1): qHTS in cells in absence of CPT; DT40 Tdp1-/- hTDP1 cells, no CPT, ATP luminescence, 48 h; hit rate 15% among 420,000; Potency, µM (top dose mostly 46.2 µM), without a hit: at the highest dose activity change, negative = growth inhibition, most hits filed as inhibitors; also: potency is read from the fitted curve at half-maximal effect; % is scaled to controls: 0 for no effect and ±100 for the full control effect; nearly all actives have a fitted effect of over 55% in size
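Chicken DT40 Tdp1-/- cells complemented with human TDP1, screened without camptothecin (DMSO vehicle only), 400 cells/well. Compounds pin-transferred, cells incubated at 37 °C for at least 48 hr. Growth read as ATP-dependent luminescence (CellTiter-Glo, 30 min at RT).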
TDP1 inh – qHTS Assay for Inhibitors of Tyrosyl-DNA Phosphodiesterase (TDP1) | Tyrosyl-DNA phosphodiesterase 1 (Homo sapiens), Q9NUW8 | recombinant TDP1, AlphaScreen DNA substrate cleavage | Potency, µM (top dose mostly 130 µM), for the others: at the top dose activity change, negative = inhibition, most hits filed as inhibitors | hit rate 0.28% among 350,000 | AID 485290, 2010; also: potency is read from the fitted curve at half-maximal effect; % is scaled to controls: 0 for no effect and ±100 for the full control effect; nearly all actives have a fitted effect of over 40% in size
Target sequence (Q9NUW8 whole entry, looked up): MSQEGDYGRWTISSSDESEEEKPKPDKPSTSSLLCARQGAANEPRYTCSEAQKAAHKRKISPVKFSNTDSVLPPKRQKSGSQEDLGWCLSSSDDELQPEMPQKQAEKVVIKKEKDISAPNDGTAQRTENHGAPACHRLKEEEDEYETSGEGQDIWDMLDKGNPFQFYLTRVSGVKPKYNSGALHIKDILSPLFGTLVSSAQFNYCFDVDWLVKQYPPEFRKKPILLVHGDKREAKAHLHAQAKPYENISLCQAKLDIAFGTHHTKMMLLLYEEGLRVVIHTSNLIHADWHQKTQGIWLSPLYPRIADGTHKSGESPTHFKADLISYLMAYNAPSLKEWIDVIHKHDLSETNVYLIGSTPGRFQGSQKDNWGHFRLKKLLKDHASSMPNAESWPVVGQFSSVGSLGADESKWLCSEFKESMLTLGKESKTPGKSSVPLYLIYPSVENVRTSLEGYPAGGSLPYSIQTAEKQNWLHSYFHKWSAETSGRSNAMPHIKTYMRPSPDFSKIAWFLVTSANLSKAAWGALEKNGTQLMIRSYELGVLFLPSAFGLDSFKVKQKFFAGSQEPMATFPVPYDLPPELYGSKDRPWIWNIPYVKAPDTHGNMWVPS
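Here, a 5' biotin and 3' phosphotyrosine-FITC DNA oligonucleotide reports Tdp1 activity: intact substrate bridges AlphaScreen beads, while cleavage leaves a 3' phosphate and drops signal. All incubations at room temperature.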
TGFb inhibitor – qHTS for Inhibitors of TGF-b. HepG2 CAGA-GFP TGF-b/SMAD3 reporter, GFP fluorescence, 18 h; TGF-beta stimulated, 500 pg/mL final. Potency, µM (highest dose often 46.1 µM), for inactives: at the top dose activity, negative = inhibition, hits mostly inhibitors. hit rate 1.2% among 410,000. AID 588855, 2011; also: potency is read from the fitted curve at half-maximal effect; % is scaled to controls: 0 for no effect and ±100 for the full control effect; nearly all actives have a fitted effect of over 65% in size
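Smad-responsive CAGA-GFP expression was quantified in HEPG2 cells exposed to compounds and 500 pg/mL final TGF-beta for 18 h at 37 degrees C; unstimulated wells defined full inhibition.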
HepG2 tox – qHTS for Inhibitors of TGF-b: Cytotox Counterscreen | Potency, µM (series often up to 46.1 µM), for the others: at the top dose activity change, negative = cytotoxicity, actives largely listed as cytotoxic | hit rate 0.76% among 410,000 | HepG2 CAGA-GFP viability, ATP luminescence, 18 h | AID 588856, 2011; also: potency is read from the fitted curve at half-maximal effect
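CellTiter-Glo luminescence gave cytotoxicity after 18 hours at 37 degrees C. The cells were HepG2 CAGA-GFP in 1% FBS DMEM, stimulated with 500 pg/mL TGF-beta after compound addition. %Activity was normalised to no-cell wells (complete cell-killing) and DMSO (no toxicity), and curves were fitted and classified.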
DT40 TDP1 CPT – qHTS for Inhibitors of human tyrosyl-DNA phosphodiesterase 1 (TDP1): qHTS in cells in presence of CPT. chicken DT40 Tdp1-/-;hTDP1 cells + 20 nM CPT, ATP luminescence, 48 h. Potency, µM (top dose mostly 46.2 µM), without a hit: top-dose activity change, negative = growth inhibition, hits mostly inhibitors. AID 686979, 2013. hit rate 12% among 420,000; also: potency is read from the fitted curve at half-maximal effect; % is scaled to controls: 0 for no effect and ±100 for the full control effect; nearly all actives have a fitted effect of over 55% in size
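Chicken DT40 Tdp1-/- cells complemented with human TDP1, 400 cells/well, exposed to compounds plus 20 nM camptothecin for at least 48 h at 37 C; viability read as ATP content by CellTiter-Glo luminescence.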
IL1B secr inh – qHTS for Inhibitors of Inflammasome Signaling: IL-1-beta AlphaLISA Primary Screen. activity change, % at 57.5 µM. THP-1 LPS/ATP IL-1B secretion, AlphaLISA, 16 h; hits give low values. hit rate 4.7% among 360,000; in the data active = activity change below about -50%; inconclusive = mostly about -30% to -49%; also: % is scaled to controls: 0 for no effect and ±100 for the full control effect
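THP-1 cells pretreated 1 hr with compounds (up to 57.5 uM final), then stimulated with LPS (250 ng/mL final) plus ATP (1.25 mM final); secreted IL-1B measured by AlphaLISA after 16 hr, decreased signal indicating inhibition.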
An asterisk follows results filed as active; ? = inconclusive; nt = no result shown; [ ] = another dose, or the depositor's remark. The list is not random: actives were taken first. Their share in the collection is about 18%. Unless noted, calls follow the shape of the dose curve; as a rule, active = well fitted curve in the direction sought with a large enough effect; inconclusive = small, poorly fitted or top-dose-only effect, or another doubt; inactive = no such curve, though single readings can be large; an effect the other way counts as inactive or inconclusive.

SMILES	DT40 TDP1 no CPT	TDP1 inh	TGFb inhibitor	HepG2 tox	DT40 TDP1 CPT	IL1B secr inh
CCOC(=O)c1ccc(NC(=O)Cc2coc3cc(C)cc(C)c23)cc1	18µM*	1%	-22%	-17%	?	nt
O=C(Nc1cccc(Cl)c1Cl)c1csc([C@H]2C[C@H](O)[C@@H](CO)O2)n1	?	nt	24%	-11%	15µM*	-23
Cc1ccc(/C=C/C(=O)N(Cc2cccs2)C2CCS(=O)(=O)C2)cc1 (stereo not drawn)	21µM*	1%	-3%	6%	?	-27
Cc1cccc(C)c1OCC(N)C(C)C (stereo not drawn)	13%	4%[56.1 µM]	24%	-7%	4%	-57*
Cc1ccc(S(=O)(=O)Nc2cc3c(cc2Cl)n(C)c(=O)c(=O)n3C)cc1	-24%	5%	-23%	-37%	-2%	nt
CCN(CC)C(=O)c1cccnc1	-19%	-1%	nt	nt	6%	nt
OCCNCCCOc1cccc(Cl)c1Cl	0.21µM*	17%[56.1 µM]	nt	nt	0.19µM*	nt
C=C1C=C(C(F)F)n2ncc(C(=O)NCc3ccccc3OC)c2N1	?	nt	0%	-1%	10µM*	nt
Cc1cccc(NC(=O)C2CC3CCC2C3)c1C (stereo not drawn)	2%	nt	0%	4%	11%	-2
CC(C)(OC(=O)c1ccc(F)cc1)c1cc2ccccc2c(=O)o1	-16%	-5%	?	-3%	-2%	33
C#CCn1c(C2CC(=O)N(c3ccc(OCC)cc3)C2)nc2ccccc21 (stereo not drawn)	?	5%	-8%	-6%	?	nt
CCOc1ccc(C(=O)Nc2ccc(-c3nc4cc(C(C)C)ccc4o3)cc2)cc1Cl	?	-4%[12.3 µM]	?	-25%	?	nt
CSc1nc(NCCOCCO)c2sc3nc(-c4ccco4)c4c(c3c2n1)CCC4	16µM*	35µM*	?	-75%	18µM*	-14
O=C(Cc1ccc(S(=O)(=O)N2CCOCC2)s1)Nc1cc(Cl)ccc1Cl	-15%	4%	-12%	-6%	4%	-57*
CNC(=S)N1CCN(S(=O)(=O)c2ccc3ccccc3c2)CC1	-17%	7%	0%	-1%	-7%	-18
Cc1ccc(NC(=O)Cc2nn(C)c(=O)c3ccccc23)cc1F	2.6µM*	1%	0%	-29%	2.3µM*	-23
COc1ccc(NC(=O)CCNS(=O)(=O)c2ccc3c(c2)CC(C)N3C(=O)C2CC2)cc1 (stereo not drawn)	-28%	2%	13%	-2%	?	36
COc1ccc(Cn2nnc3c(=O)[nH]c(C4CCCN(C(=O)c5ccccc5Cl)C4)nc32)cc1OC (stereo not drawn)	-22%	-10%	-20%	-4%	2%	nt
CCCCOc1ccccc1C1CC(=O)NC2=C1C(=O)CCC2 (stereo not drawn)	1.6µM*	3%	?	-65%	1.6µM*	30
Cc1nc(N2CCN(c3ccccn3)CC2)c2c(C)c(C(=O)N3CCN(c4ccc(F)cc4)CC3)sc2n1	?	nt	?	-6%	?	-62*
O=S(=O)(NCc1ccncc1)c1ccccc1	8.2µM*	-2%	-2%	-72%	23µM*	37
O=c1c2ccccc2oc2cc(Br)ccc12	0%	nt	23%	2%	0%	14
Cc1c(OCC(=O)NCC2CCC(C(=O)O)CC2)ccc2c(-c3ccccc3)cc(=O)oc12 (stereo not drawn)	-20%	nt	-3%	2%	-26%	4
CCN(c1ccccc1)c1ncnc2c1cnn2-c1ccc(C)cc1C	9.2µM*	-3%	-10%	-36%	9.2µM*	nt
COc1cccc(N/C(=N/C(=S)Nc2ccc(C)cc2C)Nc2nc(C)cc(C)n2)c1	18µM*	4%	-17%	4%	?	70
SMILES	DT40 TDP1 no CPT	TDP1 inh	TGFb inhibitor	HepG2 tox	DT40 TDP1 CPT	IL1B secr inh
Fc1cccc(NC(=S)N2CCN(c3ccccn3)CC2)c1	-9%	-6%	-4%	2%	-2%	-16
O=C(NC1CCCCC1)N1CCN(c2ccc(Cl)cc2)CC1	?	2%[56.1 µM]	-10%	0%	?	-23
O=C(Nc1ccccc1C(=O)Nc1ccncc1)c1ccccc1	-20%	-3%	16%	-14%	-23%	6
CCCCSc1nnc([C@H](CC(C)C)NC(=O)OC(C)(C)C)o1	?	-3%	0%	-4%	18µM*	37
CCOc1ccc(-n2c(-c3ccccc3)c[n+]3c2CCCCC3)cc1	0.029µM*	-3%	?	-28%	0.15µM*	-56*
CCCCCN(C(=O)CCC(=O)OCc1ccc(C(C)C)cc1)c1c(N)n(CCCC)c(=O)[nH]c1=O	16µM*	-6%	-23%	-47%	23µM*	-15
O=C(/C=C/c1ccco1)Nc1ccc(Cl)c(-c2nc3cc(Cl)ccc3o2)c1	26µM*	-6%[12.3 µM]	?	-45%	?	nt
O=C1Nc2cc(C(=O)NCCN3CCCCCC3)ccc2S/C1=C\c1ccccc1	12µM*	6%	?	14µM*	13µM*	-93*
O=C(NCCc1ccccc1)c1ccc(Cn2c(SCc3cccc(F)c3)nc3cccnc32)cc1	15µM*	nt	?	-3%	7.3µM*	nt
O=c1c(C=NCCN2CCNCC2)c(-c2ccccc2)[nH]n1-c1ccc([N+](=O)[O-])cc1	nt	3%	nt	nt	nt	nt
CCc1ccccc1NC(=O)CSc1ncc2c(n1)-c1cc(Cl)ccc1N(Cc1ccccc1)S2(=O)=O	-15%	3%	?	-6%	-24%	nt
CC(C)CC(N)c1csc(Nc2ccc(C(=O)N(C)Cc3ccccc3)cn2)n1 (stereo not drawn)	5.8µM*	nt	?	-109%	5.2µM*	-14
c1ccc2c(c1)[nH]c1c(N3CCCC3)ncnc12	5.2µM*	5%	-10%	0%	5.8µM*	-6
CCOC(=O)c1c(NC(=O)CSc2nnnn2C)sc(C)c1-c1ccc(C)cc1	16µM*	6%	?	-13%	?	?
O=C(COc1ccc(Cl)cc1)OCC(=O)c1ccc[nH]1	-2%	-5%	0%	2%	-5%	9
COc1cccc(CNC(=O)[C@@H]2CCCN2C(=O)[C@H]2CCCCN2)c1	-12%	nt	nt	nt	-8%	49
CCOC(=O)N1CCN(c2cc(N(C)CCO)c([N+](=O)[O-])c3nonc23)CC1	26%	-2%	1%	3%	-9%	11
